Some targets named below: hnRNP-D0 (Homo sapiens, UniProt Q14103); PABPC1L (Homo sapiens, UniProt Q4VXU2); NCL (Homo sapiens, UniProt P19338); hnRNP-A/B (Homo sapiens, UniProt Q99729); HNRNPA1L2 (Homo sapiens, UniProt Q32P51).
Assay in all cases: protein domain microarray probed with biotinylated miRNA; Domain array: 20 mM Tris-HCl pH 7.4, 200 mM KCl, 0.2 mM EDTA, 0.05% NP40, 2 ug/ul heparin, overnight 4 C. ORF array: PBS pH 7.0 with RNase inhibitor, 100 ng RNA; high values mean tight binding
Common to all, as to details: ssRNA

A further assay has as its target T1, PABPN1 (Homo sapiens, UniProt Q86U42).
T1 sequence: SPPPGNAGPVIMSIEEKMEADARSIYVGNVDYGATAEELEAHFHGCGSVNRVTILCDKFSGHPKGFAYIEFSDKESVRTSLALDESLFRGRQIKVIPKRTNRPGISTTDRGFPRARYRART

The next assay concerns the target T2, CNOT4 (Homo sapiens, UniProt O95628).
T2 sequence: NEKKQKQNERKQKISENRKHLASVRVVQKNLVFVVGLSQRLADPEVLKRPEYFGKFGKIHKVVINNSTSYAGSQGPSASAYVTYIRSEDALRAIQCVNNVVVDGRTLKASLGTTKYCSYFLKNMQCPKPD

The target of another assay is T3, CSTF2 (Homo sapiens, UniProt P33240).
T3 sequence: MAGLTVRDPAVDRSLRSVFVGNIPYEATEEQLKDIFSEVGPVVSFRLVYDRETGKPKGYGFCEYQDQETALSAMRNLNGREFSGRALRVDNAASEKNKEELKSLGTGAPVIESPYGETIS

The target in the next assay is T4, CPSF7 (Homo sapiens, UniProt Q8N684).
T4 sequence: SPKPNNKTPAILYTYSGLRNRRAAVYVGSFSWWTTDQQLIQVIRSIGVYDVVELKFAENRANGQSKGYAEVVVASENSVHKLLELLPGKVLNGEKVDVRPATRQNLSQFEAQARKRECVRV

The target of the next assay is T5, DRBP1(3-4) (Homo sapiens, UniProt Q8IUH3).
T5 sequence: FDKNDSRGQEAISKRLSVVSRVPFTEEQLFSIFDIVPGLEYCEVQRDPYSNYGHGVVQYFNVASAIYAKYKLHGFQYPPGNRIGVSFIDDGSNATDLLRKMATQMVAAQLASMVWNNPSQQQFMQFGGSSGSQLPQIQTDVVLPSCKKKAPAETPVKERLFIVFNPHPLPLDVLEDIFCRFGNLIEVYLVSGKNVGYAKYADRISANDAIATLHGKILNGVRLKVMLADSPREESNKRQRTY

Chain of PABPC1L (Q4VXU2 1-390): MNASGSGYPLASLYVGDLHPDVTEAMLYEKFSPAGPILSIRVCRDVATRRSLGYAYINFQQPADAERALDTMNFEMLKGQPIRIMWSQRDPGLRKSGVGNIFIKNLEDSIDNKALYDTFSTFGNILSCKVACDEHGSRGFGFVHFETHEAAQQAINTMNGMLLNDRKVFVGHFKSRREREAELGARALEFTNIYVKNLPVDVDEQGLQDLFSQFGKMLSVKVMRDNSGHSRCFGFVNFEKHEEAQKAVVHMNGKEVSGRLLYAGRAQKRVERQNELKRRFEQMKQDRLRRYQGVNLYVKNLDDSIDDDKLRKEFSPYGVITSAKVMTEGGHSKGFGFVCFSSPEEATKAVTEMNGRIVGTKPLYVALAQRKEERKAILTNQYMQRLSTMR
Chain of HNRNPA1L2 (Q32P51 1-205): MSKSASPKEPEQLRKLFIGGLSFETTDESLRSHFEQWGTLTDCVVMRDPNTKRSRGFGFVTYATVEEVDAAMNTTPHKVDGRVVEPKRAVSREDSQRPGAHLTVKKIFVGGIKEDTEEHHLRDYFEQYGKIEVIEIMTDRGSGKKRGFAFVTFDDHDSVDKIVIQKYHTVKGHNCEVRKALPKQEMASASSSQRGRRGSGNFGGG
Chain of NCL (P19338 288-670): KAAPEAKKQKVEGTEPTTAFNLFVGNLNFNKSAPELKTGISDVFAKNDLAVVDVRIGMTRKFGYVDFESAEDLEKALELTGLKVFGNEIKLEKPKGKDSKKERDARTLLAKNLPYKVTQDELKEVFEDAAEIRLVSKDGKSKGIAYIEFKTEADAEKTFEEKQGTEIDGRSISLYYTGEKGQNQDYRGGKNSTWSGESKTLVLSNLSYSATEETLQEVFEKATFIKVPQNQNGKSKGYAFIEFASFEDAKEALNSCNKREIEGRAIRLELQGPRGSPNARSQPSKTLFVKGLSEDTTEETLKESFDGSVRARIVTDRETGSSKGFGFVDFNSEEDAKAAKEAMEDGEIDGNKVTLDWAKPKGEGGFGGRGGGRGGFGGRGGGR
Chain of hnRNP-A/B (Q99729 50-250): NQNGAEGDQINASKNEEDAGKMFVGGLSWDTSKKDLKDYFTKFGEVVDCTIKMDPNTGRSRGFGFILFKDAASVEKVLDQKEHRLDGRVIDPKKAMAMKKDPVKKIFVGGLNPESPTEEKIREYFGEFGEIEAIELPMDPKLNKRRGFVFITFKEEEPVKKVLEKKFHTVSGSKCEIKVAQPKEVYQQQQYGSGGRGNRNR
Chain of hnRNP-D0 (Q14103 80-280): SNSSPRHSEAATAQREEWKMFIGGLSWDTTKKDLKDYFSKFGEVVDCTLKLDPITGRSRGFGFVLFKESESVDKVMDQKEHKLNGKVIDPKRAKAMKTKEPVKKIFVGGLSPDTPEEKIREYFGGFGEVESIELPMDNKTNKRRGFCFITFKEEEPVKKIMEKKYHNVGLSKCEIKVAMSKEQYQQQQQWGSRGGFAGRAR

On to UGAGGUAGUAGGUUGUAUAGUU, for which the binding signal in the assay with hnRNP-D0 was 580 ± 40.2 fluorescence intensity; with PABPC1L, 626 ± 62.6 fluorescence intensity; in the assay with NCL, 1458 ± 3.11 fluorescence intensity; with PABPN1, 2100 ± 89.2 fluorescence intensity; with CNOT4, 73.77 ± 0.226 fluorescence intensity; with CSTF2, 546 ± 37.1 fluorescence intensity. In addition, the binding signal turned out to be 453 ± 6.64 fluorescence intensity with hnRNP-A/B, 21.4 ± 4.04 fluorescence intensity in the assay with CPSF7 and 226 ± 23.1 fluorescence intensity with HNRNPA1L2.
For the sequence UGAGGUAGUAGGUUGUGUGGUU, the binding signal in the assay with hnRNP-D0 is 1275 ± 12.6 fluorescence intensity; in the assay with PABPC1L, 1150 ± 102 fluorescence intensity; with NCL it was 2320 ± 38.6 fluorescence intensity; in the assay with PABPN1 it was 2208 ± 3.21 fluorescence intensity; with CNOT4, 448 ± 8.85 fluorescence intensity; with CSTF2, 1760 ± 71.7 fluorescence intensity. The binding signal with DRBP1(3-4) stood at 117 ± 36.4 fluorescence intensity; with hnRNP-A/B, 1294 ± 7.55 fluorescence intensity; in the assay with CPSF7, 106 ± 4.55 fluorescence intensity; with HNRNPA1L2 it was 551 ± 58 fluorescence intensity.
For the sequence CAGUGCAAUGAUGAAAGGGCAU, the binding signal was 338 ± 13.6 fluorescence intensity with hnRNP-D0; 990.7 ± 2.47 fluorescence intensity in the assay with PABPC1L; 2833 ± 25.8 fluorescence intensity with NCL; 2170 ± 30.4 fluorescence intensity in the assay with PABPN1; 235.49 ± 0.198 fluorescence intensity with CNOT4; 484 ± 5.24 fluorescence intensity in the assay with CSTF2. Further, the binding signal amounted to 77 ± 15.6 fluorescence intensity in the assay with DRBP1(3-4), 1111 ± 3.46 fluorescence intensity with hnRNP-A/B, 47.8 ± 6.69 fluorescence intensity with CPSF7 and 236 ± 20 fluorescence intensity in the assay with HNRNPA1L2.
On to UAGCUUAUCAGACUGAUGUUGA, for which the binding signal with hnRNP-D0 amounted to 106 ± 5.55 fluorescence intensity; with PABPC1L it was 126 ± 31.5 fluorescence intensity; in the assay with NCL, 1820 ± 62.5 fluorescence intensity; with PABPN1 it was 329 ± 38.4 fluorescence intensity; with CNOT4, 35.05 ± 0.099 fluorescence intensity; in the assay with CSTF2 it was 142 ± 42.3 fluorescence intensity. For the same sequence, the binding signal in the assay with hnRNP-A/B is 108 ± 7.62 fluorescence intensity.
As for UGAGGUAGUAGGUUGUAUGGUU, the binding signal stood at 1386 ± 9.72 fluorescence intensity with hnRNP-D0; 1355 ± 13.5 fluorescence intensity with PABPC1L; 2733 ± 6.99 fluorescence intensity in the assay with NCL; 2730 ± 37.5 fluorescence intensity in the assay with PABPN1; 263.8 ± 1.66 fluorescence intensity with CNOT4; 877 ± 50.3 fluorescence intensity with CSTF2. Besides, the binding signal with DRBP1(3-4) is 95.6 ± 13.4 fluorescence intensity; in the assay with hnRNP-A/B, 1148 ± 9.7 fluorescence intensity; with CPSF7, 58.9 ± 3.79 fluorescence intensity; with HNRNPA1L2, 644 ± 46.8 fluorescence intensity.
On to AGAGGUAGUAGGUUGCAUAGUU, for which the binding signal was 1690 ± 40.2 fluorescence intensity with hnRNP-D0; 1740 ± 116 fluorescence intensity with PABPC1L; 3640 ± 50 fluorescence intensity in the assay with NCL; 3510 ± 43.1 fluorescence intensity with PABPN1; 230 ± 7.35 fluorescence intensity in the assay with CNOT4; 1640 ± 152 fluorescence intensity with CSTF2. The binding signal with DRBP1(3-4) was determined as 63.1 ± 5.42 fluorescence intensity; with hnRNP-A/B, 1830 ± 93.1 fluorescence intensity; with CPSF7 it was 48.3 ± 8.88 fluorescence intensity; with HNRNPA1L2, 630 ± 43.3 fluorescence intensity.

For the origin of these results see PMC11574364.
